The full ranking holds about 33,000 sequences; the median of “E-score (-0.5 to 0.5)” is about -0.016, and the highest 2% start at about 0.3. The list comes from a sample in which the highest values are over-represented; it also holds similar and randomly drawn sequences.

The assay has as its target T1, Yer184c (UniProt P39961).
T1 sequence: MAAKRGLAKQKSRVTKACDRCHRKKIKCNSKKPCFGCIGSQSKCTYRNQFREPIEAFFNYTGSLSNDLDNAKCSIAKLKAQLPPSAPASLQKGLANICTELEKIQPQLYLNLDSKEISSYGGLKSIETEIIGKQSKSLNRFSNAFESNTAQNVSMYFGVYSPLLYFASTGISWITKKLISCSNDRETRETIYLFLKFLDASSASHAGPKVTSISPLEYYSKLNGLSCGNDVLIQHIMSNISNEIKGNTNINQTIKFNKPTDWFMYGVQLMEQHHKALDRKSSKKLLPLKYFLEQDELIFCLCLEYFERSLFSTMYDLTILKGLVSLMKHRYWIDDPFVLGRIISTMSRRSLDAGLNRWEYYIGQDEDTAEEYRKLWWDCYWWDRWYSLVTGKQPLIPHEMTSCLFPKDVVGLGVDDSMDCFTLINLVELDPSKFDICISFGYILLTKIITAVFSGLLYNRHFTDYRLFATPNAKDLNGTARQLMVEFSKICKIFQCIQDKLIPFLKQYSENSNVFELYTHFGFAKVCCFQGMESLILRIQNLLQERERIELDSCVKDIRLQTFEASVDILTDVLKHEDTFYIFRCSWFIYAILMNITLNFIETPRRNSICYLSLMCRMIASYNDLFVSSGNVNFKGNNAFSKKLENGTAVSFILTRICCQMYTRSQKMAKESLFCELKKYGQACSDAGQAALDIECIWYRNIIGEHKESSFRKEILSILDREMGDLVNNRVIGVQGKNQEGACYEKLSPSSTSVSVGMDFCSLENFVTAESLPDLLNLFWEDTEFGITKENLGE
Nature of the assay: PBM E-score (8-mer binding enrichment) (E-score (-0.5 to 0.5)); higher = stronger / more preferred TF binding. To be noted: protein concentration: 100 nM; construct: GST-full length. Here is the method:
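Universal 'all 10-mer' protein binding microarrays (Agilent AMADID 015681) probed with GST-tagged S. cerevisiae TFs (full-length or DBD) made by in vitro transcription/translation (PURExpress), about 100-200 nM. Bound TF was detected with fluorescent anti-GST. Each ungapped 8-mer (which stands for itself and its reverse complement) is scored by the PBM enrichment score (E-score), a modified Wilcoxon-Mann-Whitney statistic from -0.5 to +0.5, computed with the Universal PBM Analysis Suite. Scale: above 0.35 generally sequence-specific binding.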
Regarding GCCCGGAC, the “PBM E-score” value was 0.192.

As for GATCTGGA, the “PBM E-score” value was -0.0474.

AAGCCGGT: the “PBM E-score” value was 0.258.

For the sequence AGCCGGGC, the “PBM E-score” value was determined as 0.172.

Consider AGAGGTGA, for which the “PBM E-score” value amounted to -0.148.

As to AAGCCGTC, the “PBM E-score” value is 0.187.

For the sequence CGATAGCA, the “PBM E-score” value is -0.114.

For the sequence CTGCATAA, the “PBM E-score” value was 0.11.

TCTCAAGA: the “PBM E-score” value is -0.0209.

Take CCTCGGAC: the “PBM E-score” value stood at 0.17.

Regarding AGTATATC, the “PBM E-score” value came out at 0.155.

With CTCCGGTA, the “PBM E-score” value was 0.218.

For the sequence ACCGGACG, the “PBM E-score” value was found to be 0.305.

As to GCCCGGCC, the “PBM E-score” value was 0.242.

In the case of GGGCGACC, the “PBM E-score” value is -0.167.

On to TCACGGCA, for which the “PBM E-score” value worked out at 0.096.

As to ACATCTCG, the “PBM E-score” value came out at 0.00537.

AAATAAAG: the “PBM E-score” value is 0.045.

For ACCTAATG, the “PBM E-score” value came to -0.284.

On to CCCCTGAC, for which the “PBM E-score” value came to -0.0911.

In the case of CGGCCGCC, the “PBM E-score” value was 0.209.

As for CCCGCGGC, the “PBM E-score” value amounted to 0.35.

For CACCCCGC, the “PBM E-score” value was 0.0453.

In the case of CCGGATCA, the “PBM E-score” value came to 0.328.

For AGTAATAT, the “PBM E-score” value is 0.338.

Regarding CCGGCGCG, the “PBM E-score” value came out at 0.305.

With ACCGGCAG, the “PBM E-score” value came out at 0.0457.

Turning to TCATTAAA, the “PBM E-score” value amounted to 0.343.

GCCGGAAA: the “PBM E-score” value was determined as 0.426.

CACGGATC: the “PBM E-score” value is 0.256.

For ACTCGGGA, the “PBM E-score” value stood at 0.199.

In the case of AGGCCGAC, the “PBM E-score” value stood at 0.0134.

In the case of GTCTCCGA, the “PBM E-score” value came out at 0.243.

In the case of GGTCGGCA, the “PBM E-score” value came to 0.112.

Consider GATGAGCA, for which the “PBM E-score” value is 0.0238.

Take ATCCTCGG: the “PBM E-score” value is 0.218.

AACGGAAC: the “PBM E-score” value worked out at 0.333.

With AGGCCGTA, the “PBM E-score” value stood at 0.178.

For the sequence CTAGAACC, the “PBM E-score” value is -0.00303.

In the case of ATTTCCAG, the “PBM E-score” value was 0.0278.

Consider CCAACGGA, for which the “PBM E-score” value was 0.101.

CAGTGGCC: the “PBM E-score” value is -0.0943.

For ACCCGCGA, the “PBM E-score” value is -0.0511.

Take GTACTACA: the “PBM E-score” value came to 0.0564.

In the case of CGGATCCC, the “PBM E-score” value is 0.171.

For GTAGCTAA, the “PBM E-score” value was -0.0505.

As for CCGAGAAA, the “PBM E-score” value was determined as 0.351.

As for GTTAGCTA, the “PBM E-score” value was -0.119.

As to ACGCGGCG, the “PBM E-score” value was 0.113.

ACCGAAAA: the “PBM E-score” value was 0.349.

Take ATGACCTG: the “PBM E-score” value was found to be -0.0827.

Take CGAGGTTA: the “PBM E-score” value was -0.00293.

Regarding CTCGAAAA, the “PBM E-score” value turned out to be -0.0323.

As to CCCGGCAG, the “PBM E-score” value turned out to be 0.131.

Take CGGCGAAA: the “PBM E-score” value is 0.35.

Turning to AGCGCCGA, the “PBM E-score” value worked out at 0.357.

Regarding AATCGTAT, the “PBM E-score” value turned out to be 0.039.

Take GCCGTTAC: the “PBM E-score” value was 0.119.

For AAACGAGG, the “PBM E-score” value is -0.124.

As for CGCCCGGA, the “PBM E-score” value was 0.264.

With CCCGAGAA, the “PBM E-score” value came to 0.234.

For ACCCAACC, the “PBM E-score” value is -0.191.

With GTTTTAAA, the “PBM E-score” value stood at 0.131.

On to ATCTTCGC, for which the “PBM E-score” value is -0.0164.

For GGGGCCGA, the “PBM E-score” value is -0.192.

In the case of AAACCCCG, the “PBM E-score” value is 0.0829.

With CTTCGCGA, the “PBM E-score” value is 0.0769.

As to CCCGAGAC, the “PBM E-score” value is 0.0787.

Consider CCCTACCC, for which the “PBM E-score” value was determined as -0.256.

Consider GCAGGGCA, for which the “PBM E-score” value worked out at -0.0295.

TCAGATCA: the “PBM E-score” value is -0.00186.

With GGCCGGGA, the “PBM E-score” value is 0.292.

Turning to AACCAAAC, the “PBM E-score” value was -0.103.

On to CGAGGATC, for which the “PBM E-score” value came out at 0.0927.

Take AACCGGTC: the “PBM E-score” value is 0.229.

With AGGCGATC, the “PBM E-score” value is -0.168.

For ACTGGGTC, the “PBM E-score” value turned out to be -0.271.

For TATGCCGA, the “PBM E-score” value turned out to be 0.28.

CCGCGGGA: the “PBM E-score” value was 0.324.

For the sequence AGCCAAGG, the “PBM E-score” value came out at -0.16.

Regarding CCGGATGA, the “PBM E-score” value was determined as 0.335.

Consider TCATCCGA, for which the “PBM E-score” value was 0.34.

Take AGCCGGCA: the “PBM E-score” value worked out at 0.404.

As to ACCGGAAC, the “PBM E-score” value was 0.398.

For ACCAGCTC, the “PBM E-score” value is -0.141.

Consider ATCTCGGA, for which the “PBM E-score” value stood at 0.31.

As to CCGGCTTC, the “PBM E-score” value was 0.307.

Consider CTTCTGAC, for which the “PBM E-score” value amounted to -0.218.
